Screening results from PubChem.
GLA spleen mod: inhibits or activates alpha-galactosidase in human spleen homogenate; AID 2107; P06280; Potency, µM (highest dose often 80 µM), for inactives: at the highest dose activity change, negative = inhibition, most hits filed as inhibitors; 240,000 compounds, 0.008% hits; human spleen homogenate, 4MU-alpha-Gal fluorescence, 40 min;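 also: potency is read from the fitted curve at half-maximal effect; 0% = enzyme with vehicle and -100% = no enzyme basal signal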
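Inhibition or activation of alpha-galactosidase in human spleen homogenate is scored by 4-MU fluorescence after 40 min at 37C, pH 5.0, with 1 mM substrate. AC50s come from concentration-response fitted to the Hill equation.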
GLA inh pH 4.5: inhibitors of human alpha-galactosidase A at pH 4.5. P06280. purified enzyme, 4-MU-alpha-Gal fluorescence, pH 4.5. activity change, negative = inhibition, % at 105 µM. 230,000 tested, under 10 active. AID 1467;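 also: 0% = full activity with enzyme and -100% = basal without enzyme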
PNC assembly inh: perinucleolar compartment assembly inhibition; PC3M PTB-GFP, PNC prevalence imaging, 16 h; hits give low values; activity change (PNC), negative = inhibition, % at 10 µM; 140,000 compounds, 3.1% hits; AID 2417;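 active = readout at or below -70, meaning at least 70% loss of cells showing the perinucleolar compartment, a nuclear body marking cancer cells; inconclusive = readout between -30 and a set limit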;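 also: plate controls were DMSO wells for no effect and camptothecin positive control wells for full effect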
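Read-out is percentage of cells bearing a perinucleolar compartment, from automated 20x imaging of fixed, Hoechst-stained PC3M PTB-GFP cells. Cells were seeded 4 h, then exposed 16 h to compound (23 nl of library stock) in duplicate plates.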
HPGD block: blocks human HPGD enzyme activity | Potency, µM, without a hit: top-dose activity change, negative = inhibition, usual class: inhibitors | 150,000 compounds, 4.3% hits | AID 894 | P15428 | purified HPGD, NADH fluorescence kinetic, PGE2 substrate; active = well fitted inhibition curve with a large enough effect, not every such curve was filed as active; inconclusive = small, poorly fitted or top-dose-only effect, or another doubt; inactive = no such curve, though single readings can be large or run the other way; also: potency is read from the fitted curve at half-maximal effect
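NADH formation kinetics: reaction with 30 uM PGE2 and 1 mM NAD+ (final), 20 nM enzyme, Tris-HCl pH 8 with Tween 20, after 15 min compound preincubation at room temperature. Fluorescence change, last versus first of five reads.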
ALOX12 inhib: 12-hLO (ALOX12) enzyme inhibition. P18054. Potency, µM (highest dose often 57.1 µM), inactives show top-dose activity change, negative = inhibition, usual class: inhibitors. purified 12-hLO, xylenol orange hydroperoxide absorbance. 150,000 compounds, 0.12% hits. AID 1452; also: potency is read from the fitted curve at half-maximal effect; nearly all actives have a fitted effect of over 55% in size
Target sequence (P18054 whole entry, looked up): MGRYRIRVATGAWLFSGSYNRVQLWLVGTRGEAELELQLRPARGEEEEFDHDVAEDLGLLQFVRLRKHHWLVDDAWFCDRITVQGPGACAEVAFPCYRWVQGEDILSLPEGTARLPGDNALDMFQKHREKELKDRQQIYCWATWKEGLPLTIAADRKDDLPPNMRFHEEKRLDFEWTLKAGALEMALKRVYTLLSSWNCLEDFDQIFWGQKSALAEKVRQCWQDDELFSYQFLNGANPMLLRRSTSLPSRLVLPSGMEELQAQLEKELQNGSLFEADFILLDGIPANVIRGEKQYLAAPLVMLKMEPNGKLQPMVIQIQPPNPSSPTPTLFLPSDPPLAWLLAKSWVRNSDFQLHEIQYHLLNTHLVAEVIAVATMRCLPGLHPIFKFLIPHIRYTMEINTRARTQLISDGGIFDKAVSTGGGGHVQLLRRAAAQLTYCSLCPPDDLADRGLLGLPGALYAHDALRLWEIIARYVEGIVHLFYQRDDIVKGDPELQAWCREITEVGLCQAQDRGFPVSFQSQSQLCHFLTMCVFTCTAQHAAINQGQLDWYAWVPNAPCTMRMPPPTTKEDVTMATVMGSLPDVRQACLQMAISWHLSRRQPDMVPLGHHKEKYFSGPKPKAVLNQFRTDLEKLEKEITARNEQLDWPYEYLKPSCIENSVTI
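Hydroperoxide formation by human 12-lipoxygenase from 40 uM arachidonic acid was followed colorimetrically via ferric-xylenol orange complex, using the 573/405 nm absorbance ratio. Enzyme concentration was 150 nM, with 30 min reaction at room temperature.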
ALDH1A1 inh: inhibitors of human aldehyde dehydrogenase 1A1; Purified ALDH1A1, NADH fluorescence, propionaldehyde substrate; 220,000 compounds, 7.3% hits; AID 1030; Potency, µM (highest dose often 75.3 µM), inactives show at the highest dose activity, negative = inhibition, actives largely listed as inhibitors; active = well fitted inhibition curve with a large enough effect, not every such curve was filed as active; inconclusive = small, poorly fitted or top-dose-only effect, or another doubt; inactive = no such curve, though single readings can be large or run the other way;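 also: potency is read from the fitted curve at half-maximal effect; plate controls were no enzyme wells and a reference inhibitor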
* hit, by the source's call; [ ] = another dose, or the depositor's remark. An excerpt weighted towards active compounds, which were near 10% of everything screened. Unless noted, calls follow the shape of the dose curve; as a rule, active = well fitted curve in the direction sought with a large enough effect; inconclusive = small, poorly fitted or top-dose-only effect, or another doubt; inactive = no such curve, though single readings can be large; an effect the other way counts as inactive or inconclusive. Unless noted, % is scaled to controls: 0 for no effect and ±100 for the full control effect.

`NC([N-]/N=C/c1ccccn1)=[S]=[Fe].O=S(=O)(O)O` gave ALOX12 inhib 1.2%[11.4 µM].
FC(F)Oc1ccc(NC(=S)NCc2ccccc2)cc1Cl was read as GLA spleen mod 5.0%, GLA inh pH 4.5 -5.1, PNC assembly inh -1.0, HPGD block 14.1µM*, ALOX12 inhib inconclusive and ALDH1A1 inh inconclusive.
`Cc1ccc(C)c(C(=O)COc2ncnc3ccccc23)c1` gave GLA spleen mod 7.7%, GLA inh pH 4.5 -3.5 and ALDH1A1 inh -6.8%.
COc1cc(CN2C(=O)C(NC(=O)c3ccco3)(C(F)(F)F)C3=C2CC(C)(C)CC3=O)cc(OC)c1 (centres undefined) was read as GLA spleen mod 3.0%, GLA inh pH 4.5 -3.2, PNC assembly inh -9.9, HPGD block -6.1%, ALOX12 inhib 4.0% and ALDH1A1 inh 3.2%.
CCOC(=O)N1CCN(C(=O)CSc2nc3c(cnn3-c3ccccc3)c(=O)[nH]2)CC1 was read as GLA spleen mod 3.7%, GLA inh pH 4.5 -7.3, PNC assembly inh -0.8, HPGD block -27.3%, ALOX12 inhib 4.3% and ALDH1A1 inh 11.2µM*.
CC(C)[C@@H](N)C(=O)N/N=C/c1ccc2ncccc2c1 was read as GLA spleen mod -13.9% and GLA inh pH 4.5 -1.3.
Screening COc1ccc(NC(=O)c2sccc2SCc2cccc(C(F)(F)F)c2)cc1 returned GLA spleen mod -13.8%, GLA inh pH 4.5 -5.8, PNC assembly inh 16.9, HPGD block inconclusive, ALOX12 inhib -5.4% and ALDH1A1 inh -5.6%.
O=C(CSc1ccc(-c2ccco2)nn1)NCc1ccc(Cl)cc1 was read as GLA spleen mod -4.0%, GLA inh pH 4.5 6.2, PNC assembly inh 16.4, HPGD block -18.2%, ALOX12 inhib -4.9% and ALDH1A1 inh 7.08µM*.
For Cc1ccc(NC(=O)CSc2ncc3ccccn23)cc1C the results were GLA spleen mod -0.2%, GLA inh pH 4.5 0.1 and ALDH1A1 inh 3.16µM*.
Screening COc1ccc(-n2c(Cc3cccn3C)nnc2SCC(=O)Nc2ccc(C(C)=O)cc2)cc1 returned GLA spleen mod 3.7%, GLA inh pH 4.5 -14.7, PNC assembly inh 11.2, HPGD block -21.2%, ALOX12 inhib -10.1% and ALDH1A1 inh 8.91µM*.
CC(=O)NCCNc1ncncc1-c1ccc(N(C)C)cc1 was read as GLA spleen mod 2.1% and ALDH1A1 inh inconclusive.
For C/C=C/C1=Cc2ccccc2C(CC(=O)OC)N1C(=O)OC (centres undefined) the results were GLA spleen mod -8.5%[17.5 µM], GLA inh pH 4.5 6.3, HPGD block -4.8%, ALOX12 inhib 4.8%[11.4 µM] and ALDH1A1 inh -0.4%[13.5 µM].
`Cc1nnc(NC(=O)C2CCCO2)s1` (centres undefined) gave GLA spleen mod 1.6%, GLA inh pH 4.5 3.9, PNC assembly inh inconclusive, HPGD block 12.6µM*, ALOX12 inhib 5.3% and ALDH1A1 inh 8.91µM*.
Screening C=CCN1c2ccccc2[C@]23C[C@@H](C(=O)OC)N(C(=O)c4cccs4)C2=NC(C(=O)OC)=C(C(=O)OC)[C@H]13 returned GLA spleen mod -1.3%[17.5 µM], GLA inh pH 4.5 -6.0, HPGD block -4.9%, ALOX12 inhib 3.6%[11.4 µM] and ALDH1A1 inh 2.4%[13.5 µM].
Screening NC(=O)c1cc2c3ccccc3ccn2c1-c1ccccc1 returned GLA spleen mod 12.9% and GLA inh pH 4.5 -1.5.
Screening COc1ccc(N2C(=O)CC(N3CCN(C(=O)c4ccco4)CC3)C2=O)cc1 (centres undefined) returned GLA spleen mod 9.1%, GLA inh pH 4.5 4.6 and ALDH1A1 inh inconclusive.
`Fc1cccc(CN2CCN(c3ncccn3)CC2)c1` gave GLA spleen mod 11.5%, GLA inh pH 4.5 -5.6, PNC assembly inh 13.6, HPGD block -14.0%, ALOX12 inhib -8.0% and ALDH1A1 inh 12.6µM*.
For O=C(O)C1CC(=O)N(CCC23CC4CC(CC(C4)C2)C3)C(=Nc2ccccc2)S1 (centres undefined) the results were HPGD block -16.2%, ALOX12 inhib -19.1% and ALDH1A1 inh inconclusive.
`Cc1cc(C)n(-c2cc(N3CCN(C(=O)c4cccc(Br)c4)CC3)ccc2[N+](=O)[O-])n1` gave GLA spleen mod 0.3%, GLA inh pH 4.5 inconclusive, PNC assembly inh 48.5, HPGD block -13.2%, ALOX12 inhib -18.6% and ALDH1A1 inh 14.1µM*.
Screening O=c1cc(O)c2sc(Nc3ccc(F)c(Cl)c3)nc2[nH]1 returned GLA spleen mod 2.8%, GLA inh pH 4.5 0.3 and ALDH1A1 inh 7.94µM*.
CC(OC(=O)COc1ccccc1[N+](=O)[O-])C(=O)Nc1ccc(N2CCOCC2)cc1 (centres undefined) was read as GLA spleen mod 7.0%, GLA inh pH 4.5 -0.9 and ALDH1A1 inh 8.0%.
Cc1ccccc1C(=O)N1CCN=C1SCc1ccc([N+](=O)[O-])cc1 was read as GLA spleen mod 3.5%, GLA inh pH 4.5 0.2 and ALDH1A1 inh -5.5%.
Screening C=CC1=C2C=C(C3CC3)N(CCN3CCOCC3)C=C2C(=O)C(C)(OC(=O)c2ccco2)C1=O (centres undefined) returned GLA spleen mod 6.2%[17.5 µM], GLA inh pH 4.5 3.4, HPGD block -2.0%, ALOX12 inhib -1.4%[11.4 µM] and ALDH1A1 inh inconclusive.
For FC(F)(F)c1ccccc1NC(=S)Nc1cccc2cnccc12 the results were GLA spleen mod -0.2%, GLA inh pH 4.5 -10.8 and ALDH1A1 inh 25.1µM*.
Screening Cc1nn(Cc2ccccc2)c(C)c1NC(=O)CSc1nc(C2CC2)nc2c1cnn2-c1ccccc1 returned GLA spleen mod 4.0%, GLA inh pH 4.5 -1.0, PNC assembly inh -87.6*, HPGD block -24.0%, ALOX12 inhib 3.5% and ALDH1A1 inh 3.8%.
Screening COCCn1c(=S)[nH]c2cc(C(=O)NCCCN3CCOCC3)ccc2c1=O returned GLA spleen mod 5.0%, GLA inh pH 4.5 -1.2, PNC assembly inh 8.0, HPGD block -15.0%, ALOX12 inhib 0.1% and ALDH1A1 inh 15.8µM*.
Screening CCOC(=O)c1c(C)oc2c1c(C=NCc1ccccn1)c(O)c1ccccc12 returned GLA spleen mod -0.3%, GLA inh pH 4.5 -2.0, PNC assembly inh -19.0, HPGD block -20.0%, ALOX12 inhib 1.6% and ALDH1A1 inh inconclusive.
